LASV entry inh – blocks Lassa virus binding to or entry into cells; AID 540256; Lassa virus pseudotype entry inhibition, cell reporter; Potency, µM (top dose mostly 37.9 µM), hits mostly inhibitors; 300,000 compounds, 1.2% hits; calls by dose curve; tested in HEK293 cells; note: nearly all actives have a fitted effect of over 50% in size
Pf growth 96h – inhibits malaria parasite growth, 96 h. P. falciparum luciferase reporter growth, 96 h. Potency, µM (top dose mostly 28.7 µM), usual class: inhibitors. 320,000 compounds, 6.9% hits
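Two-generation exposure (96 h) targets delayed-death phenotype. Reporter parasites carrying integrated firefly luciferase, in red cells at 2% hematocrit and 0.05% parasitemia final, kept at 37 C, 5% CO2; luminescence loss indicates inhibition.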
HCMV antiviral – human cytomegalovirus inhibition; HFF cells, HCMV-luciferase reporter, 72 h; stronger effect = lower value; activity change, negative = inhibition, % at 57.5 µM; 410,000 compounds, 4.5% hits; AID 1259415; in the data active = activity change below about -60%; inconclusive = no clear call, values can overlap the other calls; inactive = above about -39%
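Screen run at 2 compound doses on HFFs infected with reporter HCMV, MOI 1 PFU/cell. Luciferase activity from cell lysates at 72 h post infection gave inhibition relative to buffer-only and Salinomycin wells.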
HCV inh – HCV inhibition | 340,000 compounds, 3.4% hits | Potency, µM (titrated, usually from 41.8 µM), actives largely listed as inhibitors | Huh7.5.1 HCVcc-Cre infection, luciferase reporter, 44 h
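Seed cells (1,000/well) for 4 h; treat with compound and infect with HCVcc-Cre, moi about 0.5. Incubate 44 h, then detect luciferase activity.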
Pf growth 48h – inhibits P. falciparum growth in the first generation, 48 h; P. falciparum luciferase growth in erythrocytes, 48 h; Potency, µM (highest dose often 28.7 µM), most hits filed as inhibitors; 310,000 compounds, 5.9% hits; AID 504832
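Compounds are pin-transferred into medium, infected erythrocytes (2% hematocrit, 0.1% parasitemia final) are added, and plates sit one parasite generation at 37 C in 5% CO2. Detection reagent is then added and luminescence measured.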
Marburg entry inh – blocks Marburg virus binding to or entry into cells. Marburg virus pseudotyped entry inhibition, cell reporter. 300,000 compounds, 1.8% hits. Potency, µM (top dose mostly 37.8 µM), most hits filed as inhibitors. AID 540276; calls by dose curve; tested in HEK293 cells
Of the large screens only hits and unclear results are named; the others gave an inactive call. Rows were chosen to be rich in hits. Some 14% of all compounds tested hit in one or more screens of this group. Unless noted, calls come from the whole dose curve; as a rule, active = well fitted inhibition curve with a large enough effect; inconclusive = small, poorly fitted or top-dose-only effect, or another doubt; inactive = no such curve, though single readings can be large or run the other way.

COc1ccc(CCNC(=O)Cn2cccc2C(=O)c2ccccc2)c(OC)c1	HCMV antiviral -96.2, HCV inh inconclusive (no result: LASV entry inh, Marburg entry inh)
CCCCN=C1NN=C(c2cc3ccccc3o2)CS1	Pf growth 96h 13.1µM, Pf growth 48h inconclusive
COc1ccc(-c2cc(C)no2)cc1S(=O)(=O)NCc1cccs1	none (no result: Pf growth 96h, HCV inh, Pf growth 48h, Marburg entry inh)
COc1cc(C)ccc1S(=O)(=O)NC(=O)C1(C)CCN1C(=O)c1ccc(C2CCCCC2)cc1 (configuration not stated)	none (no result: LASV entry inh, Pf growth 96h, HCV inh, Pf growth 48h, Marburg entry inh)
O=C(Cc1cccs1)Nc1nc2c(ccc3ccccc32)s1	LASV entry inh 7.9µM, HCV inh inconclusive, Marburg entry inh inconclusive (no result: Pf growth 96h)
O=C(CSc1ccccc1)NCCc1ccc(F)cc1	Pf growth 96h 3.29µM, HCMV antiviral inconclusive (no result: LASV entry inh, Marburg entry inh)
CCCCCCN1C[C@H](O)[C@@H](n2cc(-c3ccc(F)cc3)nn2)C[C@H]1c1ccccc1	LASV entry inh 16µM (no result: Pf growth 96h, HCMV antiviral, HCV inh, Pf growth 48h, Marburg entry inh)
COCC(C)n1c(C)cc(C(=O)COC(=O)c2c(C)nn(-c3ccccc3)c2C)c1C (configuration not stated)	LASV entry inh inconclusive, Pf growth 96h inconclusive, HCV inh inconclusive, Pf growth 48h inconclusive, Marburg entry inh inconclusive
CCCNC(=O)Cn1cccc1C(=O)c1ccccc1	Pf growth 96h inconclusive
Cc1cccc(Oc2ccc3c(c2)Oc2ccccc2NC3=O)c1	none (no result: Pf growth 96h, HCV inh, Pf growth 48h)
COCCCNC(=S)NNC(=O)Cn1nc(C)c(Br)c1C	Pf growth 96h 9.3µM
c1ccc(CN(Cc2ccco2)C(c2ccncc2)c2nnnn2C2CCCC2)cc1 (configuration not stated)	Pf growth 96h 10µM, Pf growth 48h inconclusive
COc1ccc(OCC(=O)Nc2ccc3oc(=O)ccc3c2)cc1	Pf growth 48h inconclusive
Cc1ccc(NC(=O)c2ccc(Cl)c(S(=O)(=O)N3CCCCCC3)c2)nc1	Pf growth 96h inconclusive, HCMV antiviral -68, HCV inh inconclusive, Pf growth 48h inconclusive
Cc1ccccc1-n1c(-c2ccoc2)nc2ccccc2c1=O	Pf growth 96h 4.1µM, HCMV antiviral inconclusive, HCV inh inconclusive
CC(C)(C)OC(=O)NCCCCCNC(=O)c1[nH]cnc1C(=O)NC1CCN(C(=O)OC(C)(C)C)CC1	Pf growth 96h 2.08µM, HCV inh inconclusive, Pf growth 48h 9.28µM (no result: LASV entry inh, Marburg entry inh)
O=C(Nc1ccc(Cl)c(Cl)c1)Nc1ccc(Br)cc1F	LASV entry inh inconclusive, Pf growth 96h 4.65µM, HCMV antiviral -99.3, HCV inh inconclusive, Pf growth 48h inconclusive, Marburg entry inh inconclusive
CC(C)C(C)NC(=O)COc1ccc(Sc2ccc(OCC(=O)NC(C)C(C)C)cc2)cc1 (configuration not stated)	LASV entry inh inconclusive, Pf growth 96h inconclusive, HCMV antiviral -88.1, HCV inh inconclusive, Pf growth 48h inconclusive, Marburg entry inh inconclusive
COc1cc(-c2noc(C)c2-c2ccc(N(C)C)nc2)cc(OC)c1OC	Pf growth 96h inconclusive, Pf growth 48h inconclusive (no result: LASV entry inh, Marburg entry inh)
CC(=O)Nc1c(C(=O)O)ccc(C)c1OCc1ccccc1	none (no result: Pf growth 96h, Pf growth 48h)
O=C(Cc1ccc(Cl)cc1)Nc1ccc2oc(=O)ccc2c1	HCMV antiviral -64, HCV inh inconclusive
CC(C)(C)OC(=O)N1CCC(NC(=O)c2nc[nH]c2C(=O)N2CCN(c3ccccc3)CC2)CC1	none (no result: LASV entry inh, Pf growth 96h, Pf growth 48h, Marburg entry inh)
Cc1cc(C)c2cc(CN(CCO)C(c3nnnn3Cc3ccc(F)cc3)C(C)C)c(=O)[nH]c2c1 (configuration not stated)	Pf growth 96h 11.7µM, HCV inh inconclusive, Pf growth 48h inconclusive (no result: LASV entry inh, Marburg entry inh)
Cn1cc(C(=O)C(=O)N2CCCCC2)c2ccccc21	none (no result: Pf growth 96h, Pf growth 48h)
CCC/C(O)=C1\C(=O)CC(c2ccccc2)CC1=NCCc1c(C)[nH]c2ccccc12 (configuration not stated)	Pf growth 96h inconclusive, HCV inh inconclusive, Pf growth 48h 2.6µM
CC(=O)c1cccc(NC(=O)CCN2C(=O)C3C4CCC(C4)C3C2=O)c1 (configuration not stated)	Pf growth 96h inconclusive (no result: HCMV antiviral)
CCOCCCNC(=S)NNC(=O)CCn1nc(C)c(Br)c1C	none (no result: Pf growth 96h)
Cc1cc2c(=O)[nH]c(N)nc2[nH]1	none (no result: LASV entry inh, Pf growth 96h, HCV inh, Pf growth 48h, Marburg entry inh)
C=CCSc1nc2c(C(=O)OCC)nnn2c2ccccc12	LASV entry inh inconclusive, HCV inh inconclusive
C=CCn1c(O)c(N=Nc2ccccc2O)c2ccccc21	Pf growth 48h 9.3µM (no result: LASV entry inh, Marburg entry inh)
N#Cc1c(NC(=O)CCCC(=O)O)sc2c1CCCCC2	LASV entry inh 8.2µM, Marburg entry inh 1.2µM
CCN(CC)C(=O)N[C@@H]1C[C@@H]2c3cccc4[nH]cc(c34)C[C@H]2N(C)C1	Pf growth 48h inconclusive, Marburg entry inh inconclusive (no result: LASV entry inh, HCMV antiviral, HCV inh)
O=C(Cc1cccs1)Nc1nnc(SCc2cccc3ccccc23)s1	none
CCc1ccc(NC(=O)COC(=O)C2(c3ccc(Cl)cc3)CCCC2)cc1	Pf growth 96h 15µM, HCV inh inconclusive
O=c1[nH]c2ccc(NCc3ccc(-c4ccc(Br)cc4)o3)cc2[nH]1	none (no result: Pf growth 96h, HCV inh, Pf growth 48h)
Cc1ccc(S(=O)(=O)N2CCCCC2)cc1C(=O)Nc1ccccn1	Pf growth 96h 2.1µM, Pf growth 48h 3.3µM
COc1ccc(C(=O)NC(=S)Nc2ccc3oc(=O)ccc3c2)cc1	LASV entry inh inconclusive, HCV inh inconclusive
CCC(C)NC(=O)CSc1nc2scc(-c3ccccc3)c2c(=O)[nH]1 (configuration not stated)	none
COc1ccc(S(=O)(=O)N2CCCCCC2)cc1C(=O)Nc1cc(C)ccn1	Pf growth 96h 10µM, Pf growth 48h 9.3µM (no result: LASV entry inh, Marburg entry inh)
Clc1ccc(CN(Cc2ccccc2)C(c2cccs2)c2nnnn2C2CCCC2)cc1 (configuration not stated)	Pf growth 96h inconclusive, Pf growth 48h 12µM
CC(C)C[C@H]1COc2cc(NCc3ccc(Cl)c(Cl)c3)ccc2S(=O)(=O)N1	none (no result: LASV entry inh, Pf growth 96h, HCV inh, Pf growth 48h, Marburg entry inh)
O=C(CSc1ccc(F)cc1)Nc1ccccc1Br	HCMV antiviral -61.4, Pf growth 48h inconclusive
COC(=O)c1c(NC(=S)NN2CCN(C)CC2)sc2c1CCC(C)C2 (configuration not stated)	LASV entry inh inconclusive, Pf growth 96h inconclusive, HCV inh 2.8µM, Pf growth 48h inconclusive, Marburg entry inh inconclusive
CCCCCC(=O)NC(=S)Nc1ccc2oc(=O)ccc2c1	LASV entry inh inconclusive, Pf growth 96h 13µM
O=C(Nc1ccc(Cl)c(Cl)c1)Nc1ccccc1O	HCV inh inconclusive (no result: LASV entry inh, Marburg entry inh)
c1ccc(CNc2nc(CN3CCOCC3)nc3scc(-c4ccccc4)c23)cc1	Pf growth 96h inconclusive, Pf growth 48h inconclusive, Marburg entry inh inconclusive
